Screening data from PubChem BioAssay.
Hits are enriched below; roughly 5.3% of the tested compounds scored in any of these assays.
CtBP-E1A blk: qHTS Assay for Inhibitors of the CtBP/E1A Interaction; AlphaScreen GST-E1A/His-CtBP binding, 1536-well; active compounds read low; 340,000 compounds, 0.49% hits; CtBP / adenovirus E1A interaction (AlphaScreen); activity change, % (no concentration beside the values); in the data active = activity change below about -65%; inconclusive = mostly about -30% to -63%
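AlphaScreen with 125 nM GST-E1A and 125 nM His-CtBP (5X stocks) in Tris pH 8.0, 300 mM NaCl, BSA, Tween 20, TCEP. Compounds preincubated 2 h at 37 deg C, then glutathione donor/nickel acceptor beads added for 1 h at 37 deg C in dark.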
Six1-Eya2 inh: qHTS Assay for Inhibitors of the Six1/Eya2 Interaction; 360,000 compounds, 0.56% hits; Homeobox protein SIX1 (Homo sapiens) + Protein phosphatase EYA2 (Homo sapiens), …; AlphaScreen GST-Six1/His-Eya2 binding, biochemical; active compounds read low; AID 651725, 2012; activity change, % (test concentration not listed); in the data active = activity change below about -65%; inconclusive = mostly about -30% to -63%
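Homogeneous AlphaScreen proximity assay pairing GST-Six1 with His-tagged Eya2 (added as 5X mix: 250 nM and 500 nM) in 50 mM Tris pH 8.0, 300 mM NaCl, 1 mM TCEP. Glutathione donor and nickel acceptor beads; 1 h, 37 °C, dark.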
BAZ2B inh: qHTS Assay for Inhibitors of BAZ2B | AlphaScreen BAZ2B-H3K14Ac peptide displacement | Potency, µM (top dose mostly 114 µM), actives largely listed as inhibitors | 360,000 compounds, 4.4% hits | AID 504333, 2011; note: nearly all actives have a fitted effect of over 60% in size
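BAZ2B 50 nM plus b-H3(5-23)K14Ac 50 nM, PBS pH 7.4/0.01% Tween-20, 30 min RT; compound added (max 110 uM), 30 min RT; streptavidin donor/Ni-chelate acceptor beads 10 ug/mL final, 20 min dark; AlphaScreen read.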
TDP1 inh: qHTS Assay for Inhibitors of Tyrosyl-DNA Phosphodiesterase (TDP1). Tyrosyl-DNA phosphodiesterase 1 (Homo sapiens), Q9NUW8. recombinant TDP1, AlphaScreen DNA substrate cleavage. Potency, µM (highest dose often 130 µM), actives largely listed as inhibitors. 350,000 compounds, 0.28% hits; note: nearly all actives have a fitted effect of over 40% in size
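Enzyme-compound mixtures sat 15 min at room temperature, followed by a 5 min reaction with 15 nM final substrate and 10 min with AlphaScreen beads. Recombinant human Tdp1 was used at 1 nM final.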
HP1b chromo inh: HTS for Inhibitors of HP1-beta Chromodomain Interactions with Methylated Histone Tails. Potency, µM (titrated, usually from 114 µM), usual class: inhibitors. AID 540317, 2011. Chromobox protein homolog 1 (Homo sapiens), P83916. 390,000 compounds, 0.56% hits. AlphaScreen HP1-beta / biotin-H3K9me3 peptide binding; note: nearly all actives have a fitted effect of over 70% in size
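AlphaScreen: HP1-beta (50 nM) preformed 30 min with biotin-H3(1-18)K9me3 peptide (50 nM) in PBS pH 7.4, 0.01% Tween-20. Compound added for 30 min at RT, then streptavidin donor/nickel chelate acceptor beads (10 ug/mL) for 30 min.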
JMJD2A Tudor: qHTS Assay for Inhibitors of JMJD2A-Tudor Domain; 390,000 compounds, 4.4% hits; Potency, µM (doses to about 114 µM), hits mostly inhibitors; Lysine-specific demethylase 4A (Homo sapiens), O75164; AlphaScreen JMJD2A-Tudor / H3K4me3 peptide binding; note: nearly all actives have a fitted effect of over 50% in size
Hits are given with their value. Unless noted, calls come from the whole dose curve; as a rule, active = well fitted inhibition curve with a large enough effect; inconclusive = small, poorly fitted or top-dose-only effect; inactive = no such curve, though single readings can be large or run the other way.

`CC(C)c1ccc(Nc2nc3c(S(=O)(=O)c4ccc(Br)cc4)nnn3c3ccsc23)cc1` gave BAZ2B inh inactive, TDP1 inh inactive, HP1b chromo inh inactive and JMJD2A Tudor inactive.
For CCOC(=O)c1cccc(NC(=O)CCc2c(C)nn(-c3ccc(N4CCCC4)nn3)c2C)c1 the results were BAZ2B inh inactive, TDP1 inh inactive, HP1b chromo inh inactive and JMJD2A Tudor inactive.
For Cc1ccc(-c2noc(C(C)NS(=O)(=O)c3ccc(C)cc3)n2)cc1 (stereo not drawn) the results were BAZ2B inh inactive, TDP1 inh inactive, HP1b chromo inh inactive and JMJD2A Tudor inactive.
For CC(C)(C)N1NC2(CCCCC2)NC1=S the results were CtBP-E1A blk inactive, Six1-Eya2 inh inactive, BAZ2B inh inconclusive, TDP1 inh inactive, HP1b chromo inh inactive and JMJD2A Tudor 18µM.
Screening Nn1c(C2COc3ccccc3O2)n[nH]c1=S (stereo not drawn) returned Six1-Eya2 inh inactive, BAZ2B inh inconclusive, TDP1 inh inactive, HP1b chromo inh inactive and JMJD2A Tudor 8.91µM.
`CCCC(=O)OCC(=O)Nc1ccc2c(c1)OCO2` gave CtBP-E1A blk inactive, Six1-Eya2 inh inactive, BAZ2B inh inactive, TDP1 inh inactive, HP1b chromo inh inactive and JMJD2A Tudor inactive.
Screening Nc1nc(CN2CCN(c3ccccc3F)CC2)nc(N2CCCc3ccccc32)n1 returned CtBP-E1A blk inactive, Six1-Eya2 inh inactive, BAZ2B inh 50µM, TDP1 inh inactive, HP1b chromo inh inactive and JMJD2A Tudor inconclusive.
COc1ccc(C)cc1NC(=O)CSc1ncc2c(n1)-c1ccc(Cl)cc1N(Cc1ccccc1)S2(=O)=O was read as BAZ2B inh 50µM, TDP1 inh inactive, HP1b chromo inh inactive and JMJD2A Tudor inactive.
COc1ccc(C(C)=NNc2ccc([N+](=O)[O-])cc2S(=O)(=O)Nc2ccccc2C(=O)O)c(OC)c1 was read as CtBP-E1A blk inactive, Six1-Eya2 inh inactive, TDP1 inh inactive, HP1b chromo inh inactive and JMJD2A Tudor inconclusive.
`Clc1ccccc1OCCSc1nnc(-c2cccs2)o1` gave BAZ2B inh inactive, TDP1 inh inactive, HP1b chromo inh inactive and JMJD2A Tudor inactive.
`COc1ccc(N2CCN(C(=O)c3oc4ccccc4c3NC(=O)Cc3cccc(OC)c3)CC2)cc1` gave CtBP-E1A blk inconclusive, Six1-Eya2 inh inconclusive, BAZ2B inh inconclusive, TDP1 inh inactive, HP1b chromo inh inactive and JMJD2A Tudor 16µM.
`Cc1ccc(-n2cc3c(c2-c2ccccc2Br)c(=O)n(C)c(=O)n3C)cc1N` gave BAZ2B inh 50µM, TDP1 inh inactive, HP1b chromo inh inactive and JMJD2A Tudor inconclusive.
Screening CC(C)C(=O)Nc1nnc2n1CCS2 returned BAZ2B inh inactive, TDP1 inh inactive, HP1b chromo inh inactive and JMJD2A Tudor 32µM.
`O=C(Oc1ccccc1)n1c(=S)oc2ccccc21` gave CtBP-E1A blk inactive, Six1-Eya2 inh inactive, BAZ2B inh inactive, TDP1 inh inactive, HP1b chromo inh inactive and JMJD2A Tudor 20µM.
`COc1ccc(N2CCN(C(c3cccs3)C(C)NS(=O)(=O)c3ccccc3)CC2)cc1` (stereo not drawn) gave CtBP-E1A blk inactive, Six1-Eya2 inh inconclusive, BAZ2B inh 25µM, TDP1 inh inactive, HP1b chromo inh inactive and JMJD2A Tudor 10µM.
Screening Cc1ccc([N+](=O)[O-])cc1NC(=O)/C=C/C(=O)O returned CtBP-E1A blk inactive, Six1-Eya2 inh inactive, BAZ2B inh 79µM, TDP1 inh inactive, HP1b chromo inh inactive and JMJD2A Tudor inactive.
For CCN(CC)CC(=O)NN(Cc1ccccc1)c1ccccc1 the results were CtBP-E1A blk inactive, Six1-Eya2 inh inactive, BAZ2B inh 79.4µM, HP1b chromo inh inconclusive and JMJD2A Tudor 17.8µM.
CCOc1cc(C(=O)Nc2cc3c(cc2N2CCCC2)n(C)c(=O)n3C)cc(OCC)c1OCC was read as CtBP-E1A blk inactive, Six1-Eya2 inh inactive, BAZ2B inh 89µM, TDP1 inh inactive, HP1b chromo inh inactive and JMJD2A Tudor inactive.
For C=CCOc1ccc(C=CC(=O)c2c(O)c(OC)c(OC)c(OC)c2OC)cc1 the results were CtBP-E1A blk inactive, Six1-Eya2 inh inactive, HP1b chromo inh 50µM and JMJD2A Tudor 14µM.
For Cc1cc(C(=O)O)c2c(=O)n(C)c(=O)n(C)c2n1 the results were TDP1 inh inactive, HP1b chromo inh inactive and JMJD2A Tudor inactive.
Screening CCCNC(=O)c1ccc(-c2nc(CS(=O)(=O)c3ccc(C)cc3)c(C)o2)cc1 returned BAZ2B inh inactive, TDP1 inh inactive, HP1b chromo inh inactive and JMJD2A Tudor inactive.
Screening Cc1sc2nc(C3CC3)nc(N3CCN(C(=O)c4ccc(F)cc4)CC3)c2c1C returned CtBP-E1A blk inactive, Six1-Eya2 inh inactive, BAZ2B inh inconclusive, HP1b chromo inh inactive and JMJD2A Tudor inactive.
For S=c1[nH]nc(-c2ccco2)n1-c1ccccc1Cl the results were CtBP-E1A blk inactive, Six1-Eya2 inh inactive, BAZ2B inh inactive, TDP1 inh inactive, HP1b chromo inh inactive and JMJD2A Tudor 5µM.
For C=C(C)C1CC=C(C)CC1 (stereo not drawn) the results were TDP1 inh inactive.
`COc1ccc(NC(=O)c2cc(S(=O)(=O)NCCC3=CCCCC3)ccc2F)cc1` gave BAZ2B inh inactive, TDP1 inh inactive, HP1b chromo inh inactive and JMJD2A Tudor inactive.
`CCc1cc(=S)n2c([nH]c3ccccc32)c1C#N` gave CtBP-E1A blk inactive, Six1-Eya2 inh inactive, BAZ2B inh 79.4µM, TDP1 inh inactive, HP1b chromo inh 39.8µM and JMJD2A Tudor 20µM.
For CN(C)c1nc(N)c(C(=O)Nc2cccnc2)nc1Cl the results were TDP1 inh inactive.
COCCc1nn2c(=O)cc(COC(=O)c3ccccc3C)nc2s1 was read as BAZ2B inh inactive, TDP1 inh inactive, HP1b chromo inh inactive and JMJD2A Tudor inactive.
COc1ccc(Br)cc1C1Nc2cccc3cccc(c23)N1 was read as CtBP-E1A blk inactive, Six1-Eya2 inh inactive, BAZ2B inh 45µM, HP1b chromo inh inactive and JMJD2A Tudor inconclusive.
